Nine compounds from PubChem BioAssay can be followed below.

Records with an inconclusive call do not appear. The source made the active and inactive calls.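 The calls were made as follows, unless noted: active = viability at or below 27.92% in each of two runs, the all-compound median minus 4 SD; inconclusive = no clear call, values can overlap the other calls; inactive = the rest.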

Assay [1] is described as follows: reducers of endogenous Her2 protein level, primary screen, SKBR3 breast tumor cells, AlphaScreen, ATP viability (AID 461;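 active = Her2 level under about 52% in both replicate screens, with viability over 70% of control, limit read from the data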;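 as to Her2 level: lower value means less Her2 protein in the cells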;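 as to viability: percent of carrier control wells set as 100% viability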). Particulars: 18-24 h, measured here: SKBR3 viability, ATP luminescence, at 10 µM.
The target in assay [2] is Receptor tyrosine-protein kinase erbB-2 (Homo sapiens) (UniProt P04626). Described as above. Particulars: 18-24 h, at 10 µM, stronger effect = lower value.
The nature of assay [3]: SK-BR-3 cell growth inhibitors, pilot screen, 24 h, human (AID 572;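 active = viability at or below 10% of carrier control in both of two separate runs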;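 also: compound exposure lasted between 18 and 24 h rather than exactly 24 h; 100% = carrier-treated control wells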). The settings on record: SK-BR-3 viability, CellTiter-Glo luminescence, at 10 µM, stronger effect = lower value.
Assay [4] in a line: HUVEC growth inhibition – cell-based, human, primary screen (AID 575;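 active = viability at or below 30% in both replicate assays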;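 also: 100% = median of untreated cell wells with 0.1% DMSO on each plate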). Particulars: HUVEC proliferation, CellTiter-Glo luminescence, 72 h; at 10 µM; stronger effect = lower value.
Assay [5] is described as follows: growth inhibitors of H69AR lung tumor, primary screen, human, duplicate replicates (AID 580;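 active = viability at or under a set limit in both replicates, limit being median viability minus 3 SD, cut at about 48% in these data, passing the limit was not always enough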;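 also: 100% = mean luminescence of untreated wells and 0% = no signal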). Particulars: H69AR lung tumor cells viability, ATP luminescence, 72 h; at 10 µM; stronger effect = lower value.
Assay [6] is described as follows: reversal of MRP1-mediated doxorubicin resistance, pilot screen, H69AR cells, doxorubicin co-treatment (AID 601;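 active = viability loss from added drug above about 55%, and viability with drug at most 40%, in both replicates, limit read from the data, passing the limit was not always enough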). The settings on record: CellTiter-Glo, 72 h, at 10 µM; for differential viability (reversal): stronger effect = higher value.
Assay [7] in a line: 384-well plate pilot, post-Golgi transport modulator project, inhibition of yeast transport mutant growth (AID 636; in the data active = inhibition above about 31%). Particulars: absorbance 615 nm, about 18 h, stronger effect = higher value.
Assay [8] is described as follows: growth suppression of yeast trafficking mutant, preliminary HTS, modulators of trafficking downstream of Golgi apparatus project, 1536-format plate, OD 615 nm (AID 637; in the data active = inhibition above about 30%). Particulars: yeast transport mutant growth, absorbance 615 nm, 18 h; stronger effect = higher value.
Assay [9] can be described thus: OD615 S. cerevisiae growth inhibition, permissive medium, pilot counter-assay, permissive growth control for S. cerevisiae lifespan shortening project (AID 705;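 active = growth inhibition above 25% in both replicates, a cutoff set 3 SD above the mean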). Particulars: OD615, 24 h, at 10 µM, stronger effect = higher value.
Assay [10] can be described thus: Restrictive medium S. cerevisiae growth inhibition, OD615, pilot screen of yeast lifespan reduction project, restrictive growth control (AID 706;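 active = growth inhibition above a set limit, 3 SD over mean compound inhibition, in both replicates, cut at about 43% in these data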;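 also: modified DeaD lifespan yeast strain shifted to restrictive glucose medium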). Particulars: OD615, 48 h, at 10 µM, stronger effect = higher value.
Assay [11] can be described thus: viability gain of MRP-1-high H69AR cells under doxorubicin, pilot screen, MRP-1 activator project, CellTiter-Glo, duplicate (AID 807;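 active = viability increase at or above a cutoff of the median across tested compounds plus 3 SD, cut at about 8.5% in these data, passing the limit was not always enough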;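 also: compound pretreatment 18-22 h then 72 h combined with doxorubicin; 0% = doxorubicin alone and 100% = vehicle without doxorubicin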). Particulars: H69AR viability with doxorubicin, CellTiter-Glo luminescence; at 10 µM; stronger effect = higher value.
Assay [12] can be described thus: growth suppression of beta-catenin knockout HCT116, pilot screen, human colon tumor cells (AID 823;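 active = cell viability at or below a set limit in both duplicate runs, the limit being the all-compound median minus 4 SD, cut at about 23% in these data, passing the limit was not always enough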;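 also: 0% = wells killed by 20 µM Hyamine and 100% = untreated DMSO cell wells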). Particulars: CellTiter-Glo, 60 h, at 10 µM, stronger effect = lower value.
Assay [13] is described as follows: growth suppression of PTEN-deleted HCT116, pilot screen, cell-based, HCT116 clonal line, CellTiter-Glo (AID 824).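 Also: 0% = 20 µM Hyamine control and 100% = vehicle cell control.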 Particulars: 60 h, at 10 µM, stronger effect = lower value.
Assay [14] is described as follows: inhibitors of the yeast RAM network, pilot screen, dse1pr::URA3 reporter, 5-FOA selection (AID 869;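 active = inhibition over a set limit, the all-compound mean plus 3 SD, in both replicate runs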;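 also: 0% = DMSO wells with no growth and 100% = 10 µM 1-NA-PP1 with full growth; RAM network block rescues cells from 5-FOA so hits raise OD615 growth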). The settings on record: S. cerevisiae dse1pr::URA3 5-FOA growth, OD615, 2 d; at 10 µM; stronger effect = higher value; strain carries analog-sensitive mutant Cbk1 kinase.
A short description of assay [15]: RAM signaling pathway blockade in yeast – S. cerevisiae, Pdr1DBD-CYC8 efflux-inhibited sensitized strain, primary screen (AID 1298;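 active = RAM network inhibition above 8.4% in each of two replicates, 3 SD over the compound average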;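 also: 0% = DMSO untreated cells without growth and 100% = 10 µM 1-NA-PP1 full growth; higher means more yeast growth rescued from 5-FOA killing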). The settings on record: S. cerevisiae cbk1-as DSE1-URA3 strain, 5-FOA growth OD615, 2 d; at 50 µM; stronger effect = higher value.
The mark [16] stands for this setting: H69AR cells + 2 uM doxorubicin, measured here: viability with 2 uM doxorubicin, stronger effect = lower value.
[17] abbreviates: H69AR cells, compound alone cytotoxicity.

Sequence of Receptor tyrosine-protein kinase erbB-2 (Homo sapiens) (P04626 whole entry, looked up): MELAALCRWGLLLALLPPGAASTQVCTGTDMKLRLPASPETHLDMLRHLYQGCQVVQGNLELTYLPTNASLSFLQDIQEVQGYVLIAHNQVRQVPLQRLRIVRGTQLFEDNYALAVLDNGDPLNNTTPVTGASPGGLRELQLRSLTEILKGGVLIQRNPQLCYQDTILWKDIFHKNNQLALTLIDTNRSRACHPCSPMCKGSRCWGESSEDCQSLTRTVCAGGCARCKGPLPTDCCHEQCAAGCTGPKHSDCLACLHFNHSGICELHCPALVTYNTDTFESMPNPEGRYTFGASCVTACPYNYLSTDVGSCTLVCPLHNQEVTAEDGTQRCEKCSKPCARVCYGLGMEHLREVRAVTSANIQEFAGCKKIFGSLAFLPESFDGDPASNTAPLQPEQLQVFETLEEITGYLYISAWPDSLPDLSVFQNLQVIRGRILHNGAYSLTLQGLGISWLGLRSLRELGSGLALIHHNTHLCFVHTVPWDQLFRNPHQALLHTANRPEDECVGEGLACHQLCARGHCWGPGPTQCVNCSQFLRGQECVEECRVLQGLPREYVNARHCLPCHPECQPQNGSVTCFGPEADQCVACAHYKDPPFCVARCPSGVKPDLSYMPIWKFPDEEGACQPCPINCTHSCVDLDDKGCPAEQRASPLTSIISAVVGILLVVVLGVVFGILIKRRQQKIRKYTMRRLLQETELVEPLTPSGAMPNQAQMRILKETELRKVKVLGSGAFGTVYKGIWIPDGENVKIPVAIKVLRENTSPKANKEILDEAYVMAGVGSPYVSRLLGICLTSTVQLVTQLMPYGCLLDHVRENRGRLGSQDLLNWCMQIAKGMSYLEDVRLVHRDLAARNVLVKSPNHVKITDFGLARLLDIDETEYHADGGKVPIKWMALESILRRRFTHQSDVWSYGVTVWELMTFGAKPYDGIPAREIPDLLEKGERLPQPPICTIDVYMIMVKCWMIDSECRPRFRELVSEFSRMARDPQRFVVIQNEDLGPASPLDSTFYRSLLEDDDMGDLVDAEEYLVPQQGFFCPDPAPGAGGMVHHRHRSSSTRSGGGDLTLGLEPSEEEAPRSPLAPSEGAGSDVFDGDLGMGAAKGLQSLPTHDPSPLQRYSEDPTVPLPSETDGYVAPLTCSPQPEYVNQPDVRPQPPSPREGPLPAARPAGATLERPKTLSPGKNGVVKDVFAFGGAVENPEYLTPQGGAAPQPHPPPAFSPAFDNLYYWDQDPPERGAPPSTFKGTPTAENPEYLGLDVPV

Consider `COc1ccc(C(=O)NCC(=O)NC2=NCCS2)cc1`, for which the viability in [1] was 100%; in assay [3], 100% (inactive); in [4] it was 120% (inactive); in [5] it was 102% (inactive); in [6] (setting [16]), 91%; in [6] (setting [17]), 102%. The viability in [12] was 102% (inactive); in [13], 98.1% (inactive). For the same compound, the Her2 level in assay [2] was 104% (inactive). In addition, the differential viability (reversal) in [6] (H69AR cells + 2 uM doxorubicin) was 10.7% (inactive). In addition, the values for the inhibition in assay [7], in [8] and in [14] were -4.67% (inactive), 0.33% (inactive) and 1.56% (inactive), respectively. The growth inhibition is -1.83% (inactive) in assay [9] and -4.44% (inactive) in assay [10]. Also, the viability increase in [11] was -1.93% (inactive). Moreover, the RAM network inhibition in assay [15] was 2.03% (inactive).

For `COc1ccc(-n2c(Cc3cccn3C)nnc2SCC(N)=O)cc1`, the viability in assay [1] was 94.5%; in assay [3], 94.5% (inactive); in [4] it was 112% (inactive); in [5], 97.5% (inactive); in assay [6] (setting [16]), 94.8%; in assay [6] (setting [17]), 97.5%. Further, the viability in assay [12] was 97.6% (inactive); in assay [13], 94.4% (inactive). The Her2 level in assay [2] was 95% (inactive). In addition, the differential viability (reversal) in assay [6] (H69AR cells + 2 uM doxorubicin) was 2.7% (inactive). Also, the results for the inhibition in assay [7], in [8] and in assay [14] were 0.64% (inactive), -3.5% (inactive) and 1.42% (inactive), respectively. The results for the growth inhibition in assay [9] and in assay [10] were 8.68% (inactive) and 5.57% (inactive), respectively. In assay [11], the viability increase was -2.07% (inactive). Besides, in assay [15], the RAM network inhibition was 0.63% (inactive).

For the compound `COc1ccc(N2CCN(C(=O)c3c(-c4ccccc4)noc3C)CC2)cc1`, the viability was 91.5% in [1]; 91.5% (inactive) in [3]; 94.4% (inactive) in assay [4]; 88.1% (inactive) in assay [5]; 92.8% in [6] (setting [16]); 88.1% in [6] (setting [17]). Also, the viability was 94.4% (inactive) in assay [12] and 90.3% (inactive) in assay [13]. Further, the Her2 level in assay [2] was 108% (inactive). The differential viability (reversal) in assay [6] (H69AR cells + 2 uM doxorubicin) is -4.69% (inactive). Further, the inhibition was 0.51% (inactive) in assay [7], 4% (inactive) in assay [8] and 0.795% (inactive) in assay [14]. Also, the growth inhibition in [9] was -9.57% (inactive); in assay [10], -10.4% (inactive). Further, in [11], the viability increase is -2.79% (inactive). Also, the RAM network inhibition in assay [15] was 4.5% (inactive).

For `COc1ccc(-n2nnnc2SCC(=O)N2CCOCC2)cc1`, the viability was 93% in assay [1]; 93% (inactive) in assay [3]; 83.8% (inactive) in [4]; 89.2% (inactive) in assay [5]; 88.6% in [6] (setting [16]); 89.2% in assay [6] (setting [17]). For the same compound, the viability in assay [12] was 96.2% (inactive); in assay [13], 98.8% (inactive). Besides, the Her2 level in assay [2] is 92% (inactive). Also, the differential viability (reversal) in assay [6] (H69AR cells + 2 uM doxorubicin) is 0.58% (inactive). In addition, the inhibition in assay [7] was -4.67% (inactive); in [8], -0.5% (inactive); in assay [14], 0.85% (inactive). Also, the growth inhibition in assay [9] is -2.94% (inactive); in [10], -5.96% (inactive). In assay [11], the viability increase was -1.07% (inactive). In addition, in assay [15], the RAM network inhibition was 3.08% (inactive).

Regarding `Cn1cc(Cl)c(C(=O)N(Cc2ccccc2)c2ccccn2)n1`, the viability is 98% in assay [1]; 98% (inactive) in assay [3]; 101% (inactive) in assay [4]; 92.2% (inactive) in [5]; 93.2% in assay [6] (setting [16]); 92.2% in [6] (setting [17]). The viability in assay [12] was 93.3% (inactive); in assay [13], 94.7% (inactive). Besides, in assay [2], the Her2 level is 116% (inactive). In addition, in assay [6] (H69AR cells + 2 uM doxorubicin), the differential viability (reversal) is -1.01% (inactive). In addition, the values for the inhibition in [7], in assay [8] and in assay [14] were 1.33% (inactive), 2.33% (inactive) and 1.62% (inactive), respectively. Further, the growth inhibition in assay [9] was -8.19% (inactive); in assay [10], -1.84% (inactive). For the same compound, in assay [11], the viability increase is -0.96% (inactive). Moreover, the RAM network inhibition in assay [15] is 7.22% (inactive).

Take `Cc1ccc(C2CC(c3ccc(C)cc3)n3nc(N)nc3N2)cc1` (stereo not drawn): the viability in assay [1] was 95%; in assay [3], 95% (inactive); in [4], 102% (inactive); in [5], 88.5% (inactive); in assay [6] (setting [16]), 97.1%; in [6] (setting [17]), 88.5%. Besides, the viability was 96.7% (inactive) in assay [12] and 93.1% (inactive) in assay [13]. In addition, the Her2 level in [2] was 109% (inactive). In addition, the differential viability (reversal) in assay [6] (H69AR cells + 2 uM doxorubicin) was -8.68% (inactive). For the same compound, the inhibition in assay [7] was -1.79% (inactive); in assay [8], -1% (inactive); in assay [14], 1.34% (inactive). Besides, the growth inhibition is 1.83% (inactive) in [9] and 12.3% (inactive) in [10]. In assay [11], the viability increase is -0.92% (inactive). Further, the RAM network inhibition in [15] is 1.75% (inactive).

In the case of `C=C(C)Cn1c(N2CC(C)CC(C)C2)nc2c1c(=O)[nH]c(=O)n2C` (stereo not drawn), the viability in assay [1] is 84%; in assay [3], 84% (inactive); in assay [4] it was 96.2% (inactive); in assay [5], 83.2% (inactive); in assay [6] (setting [16]), 95.1%; in assay [6] (setting [17]), 83.2%. For the same compound, the viability in assay [12] is 78.3% (inactive); in assay [13], 81.2% (inactive). Besides, in assay [2], the Her2 level was 86% (inactive). For the same compound, the differential viability (reversal) in [6] (H69AR cells + 2 uM doxorubicin) was -11.8% (inactive). In addition, the inhibition in assay [7] was -4.93% (inactive); in assay [8], 1% (inactive); in assay [14] it was 1.05% (inactive). The growth inhibition was -5.73% (inactive) in assay [9] and 0.695% (inactive) in assay [10]. Also, in assay [11], the viability increase was -5.11% (inactive). For the same compound, the RAM network inhibition in [15] was 1.9% (inactive).

For `CCCCc1nc2ccccc2n2cc3c(=O)n(C)c(=O)n(C)c3c12`, the viability in assay [1] was 86%; in assay [3], 86% (inactive); in assay [4] it was 106% (inactive); in assay [5] it was 89.6% (inactive); in [6] (setting [16]) it was 84.8%; in assay [6] (setting [17]) it was 89.6%. For the same compound, the figures for the viability in [12] and in assay [13] were 95.8% (inactive) and 89.2% (inactive), respectively. Further, the Her2 level in assay [2] is 86% (inactive). Also, the differential viability (reversal) in assay [6] (H69AR cells + 2 uM doxorubicin) was 4.81% (inactive). For the same compound, the inhibition in assay [7] was 0% (inactive); in [8] it was 2.17% (inactive); in [14], 1.36% (inactive). The growth inhibition in [9] is -9.65% (inactive); in assay [10], -16.2% (inactive). Also, in assay [11], the viability increase was -4.07% (inactive). Besides, in assay [15], the RAM network inhibition is 0.47% (inactive).

As to `CCN(CC)CCn1c(=N)n(CCO)c2ccccc21`, the viability in assay [1] is 94.5%; in assay [3] it was 94.5% (inactive); in assay [4] it was 107% (inactive); in [5] it was 101% (inactive); in assay [6] (setting [16]), 92.9%; in assay [6] (setting [17]), 101%. For the same compound, the viability was 101% (inactive) in assay [12] and 97.5% (inactive) in [13]. Also, the Her2 level in [2] was 94% (inactive). Moreover, the differential viability (reversal) in assay [6] (H69AR cells + 2 uM doxorubicin) is 8.55% (inactive). The inhibition was -5.32% (inactive) in assay [7], 2.33% (inactive) in assay [8] and 0.605% (inactive) in assay [14]. The growth inhibition in assay [9] is 0.615% (inactive); in [10], 1.18% (inactive). The viability increase in assay [11] was -0.4% (inactive). In assay [15], the RAM network inhibition was 4.92% (inactive).
